Test results taken from ChEMBL document CHEMBL3988442, “University of Dundee, Small-Polar-MMV Screening Library” (2021).
For some assays here: Entries with a potency or affinity are not part of this list.

Key:
Parameters in all cases: scale not given: direction of the effect not stated beside the values
[1] = molecular target: Protein translocase subunit SecA (Escherichia coli (strain K12)) (UniProt P10408); assay: Assay to Identify E. coli SecA ATPase Inhibitors; type: functional; settings: 30 µM
Protein translocase subunit SecA (Escherichia coli (strain K12)), sequence (P10408 whole entry): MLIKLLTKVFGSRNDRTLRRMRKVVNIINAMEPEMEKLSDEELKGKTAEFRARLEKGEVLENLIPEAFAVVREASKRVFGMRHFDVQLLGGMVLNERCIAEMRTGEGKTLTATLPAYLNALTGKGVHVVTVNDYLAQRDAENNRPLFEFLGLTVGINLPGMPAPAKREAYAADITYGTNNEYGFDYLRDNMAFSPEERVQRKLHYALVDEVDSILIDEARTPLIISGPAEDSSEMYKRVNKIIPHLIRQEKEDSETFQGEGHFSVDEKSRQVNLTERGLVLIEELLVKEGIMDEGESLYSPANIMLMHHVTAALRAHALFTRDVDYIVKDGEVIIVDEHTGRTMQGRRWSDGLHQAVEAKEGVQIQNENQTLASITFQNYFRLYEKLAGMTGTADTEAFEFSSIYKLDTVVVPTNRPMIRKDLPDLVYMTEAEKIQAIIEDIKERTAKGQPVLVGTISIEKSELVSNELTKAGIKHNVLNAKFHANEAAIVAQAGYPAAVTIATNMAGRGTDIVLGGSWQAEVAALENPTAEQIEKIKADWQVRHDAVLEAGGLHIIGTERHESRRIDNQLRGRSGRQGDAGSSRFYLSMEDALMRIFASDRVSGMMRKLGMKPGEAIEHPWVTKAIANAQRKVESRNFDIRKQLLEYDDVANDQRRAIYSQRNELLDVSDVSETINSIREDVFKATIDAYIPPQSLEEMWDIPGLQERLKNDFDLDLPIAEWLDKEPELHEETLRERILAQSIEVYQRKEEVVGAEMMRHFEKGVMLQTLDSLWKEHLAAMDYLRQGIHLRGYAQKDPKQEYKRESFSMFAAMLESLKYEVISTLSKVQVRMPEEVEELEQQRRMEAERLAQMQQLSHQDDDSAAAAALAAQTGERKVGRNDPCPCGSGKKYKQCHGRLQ

[2] = molecular target: T1, Ubiquitin-activating enzyme e1, putative (Leishmania donovani (strain BPK282A1)) (UniProt E9BSI1); assay: Leishmania donovani Ubiquitin Activating Enzyme (LdE1); type: functional; settings: 30 µM
T1 sequence (whole entry): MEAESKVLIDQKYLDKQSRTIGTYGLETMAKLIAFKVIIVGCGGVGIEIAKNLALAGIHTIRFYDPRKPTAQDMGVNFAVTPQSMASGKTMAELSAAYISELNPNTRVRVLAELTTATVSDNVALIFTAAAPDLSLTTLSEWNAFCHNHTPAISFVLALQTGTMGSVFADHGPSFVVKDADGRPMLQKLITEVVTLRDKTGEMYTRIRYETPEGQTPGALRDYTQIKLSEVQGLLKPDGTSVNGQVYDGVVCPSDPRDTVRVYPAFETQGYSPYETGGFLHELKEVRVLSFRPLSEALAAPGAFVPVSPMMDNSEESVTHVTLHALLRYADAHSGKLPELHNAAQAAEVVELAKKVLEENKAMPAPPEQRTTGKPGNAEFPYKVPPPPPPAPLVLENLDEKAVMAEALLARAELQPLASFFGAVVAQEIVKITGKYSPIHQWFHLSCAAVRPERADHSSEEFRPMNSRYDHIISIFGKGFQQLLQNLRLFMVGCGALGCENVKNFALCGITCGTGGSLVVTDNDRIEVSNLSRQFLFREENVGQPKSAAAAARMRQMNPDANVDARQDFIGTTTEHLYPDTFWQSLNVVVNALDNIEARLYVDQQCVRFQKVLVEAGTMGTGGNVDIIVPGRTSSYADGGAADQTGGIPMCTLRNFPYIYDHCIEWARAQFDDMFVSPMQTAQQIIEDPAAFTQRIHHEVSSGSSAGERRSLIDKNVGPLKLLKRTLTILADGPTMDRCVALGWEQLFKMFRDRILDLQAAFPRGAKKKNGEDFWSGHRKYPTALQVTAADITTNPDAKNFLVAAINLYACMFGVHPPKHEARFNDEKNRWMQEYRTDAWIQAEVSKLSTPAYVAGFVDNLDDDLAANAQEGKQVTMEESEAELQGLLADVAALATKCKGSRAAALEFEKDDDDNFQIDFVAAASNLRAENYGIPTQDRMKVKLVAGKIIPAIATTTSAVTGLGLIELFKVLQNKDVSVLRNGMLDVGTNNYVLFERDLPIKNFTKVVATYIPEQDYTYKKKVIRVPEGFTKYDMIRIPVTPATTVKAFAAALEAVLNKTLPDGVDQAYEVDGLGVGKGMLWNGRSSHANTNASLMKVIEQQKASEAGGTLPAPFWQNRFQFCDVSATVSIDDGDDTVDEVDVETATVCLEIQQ

[3] = molecular target: AMP-activated protein kinase, AMPK (Homo sapiens) (UniProt P54646+O43741+P54619+Q9UGJ0+Q9Y478+Q13131+Q9UGI9); assay: AMP-dependent Kinase enzyme assay. An in vitro enzyme assay that detects ADP turnover that is directly proportional to AMPK activity. This uses naive AMPK that is activated during the assay with MK-8722; type: functional; settings: 30 µM
[4] = molecular target: Sialic acid-binding Ig-like lectin 9 (Homo sapiens) (UniProt Q9Y336); assay: Hs-Siglec9 ALPHAscreen SOP 20170721; settings: 10 µM
Sialic acid-binding Ig-like lectin 9 (Homo sapiens), sequence (Q9Y336 whole entry): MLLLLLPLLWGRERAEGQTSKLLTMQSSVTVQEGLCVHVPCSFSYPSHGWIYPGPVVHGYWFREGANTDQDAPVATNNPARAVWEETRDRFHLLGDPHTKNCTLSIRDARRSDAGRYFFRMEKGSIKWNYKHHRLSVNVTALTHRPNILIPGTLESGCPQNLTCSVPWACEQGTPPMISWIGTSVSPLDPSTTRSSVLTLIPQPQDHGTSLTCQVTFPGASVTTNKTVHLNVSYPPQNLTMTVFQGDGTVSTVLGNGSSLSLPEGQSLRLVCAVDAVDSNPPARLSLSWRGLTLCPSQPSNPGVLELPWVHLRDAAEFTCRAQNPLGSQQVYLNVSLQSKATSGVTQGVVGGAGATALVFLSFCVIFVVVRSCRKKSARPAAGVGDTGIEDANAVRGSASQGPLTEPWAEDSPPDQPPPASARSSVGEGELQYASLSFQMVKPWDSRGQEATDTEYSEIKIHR

[5] = test system: Trypanosoma cruzi; assay: Trypanosoma cruzi phosphomannomutase and mannose-1-phosphate guanylyltransferase assay; type: functional; settings: 10 µM
[6] = molecular target: T2, Arginase-2, mitochondrial (Homo sapiens) (UniProt P78540); assay: in vitro enzyme assay to detect the production of urea directly proportional to the activity of Arginase II; type: functional; settings: 33.3 µM; also: in the data most compounds retested in dose-response had high values
T2 sequence (whole entry): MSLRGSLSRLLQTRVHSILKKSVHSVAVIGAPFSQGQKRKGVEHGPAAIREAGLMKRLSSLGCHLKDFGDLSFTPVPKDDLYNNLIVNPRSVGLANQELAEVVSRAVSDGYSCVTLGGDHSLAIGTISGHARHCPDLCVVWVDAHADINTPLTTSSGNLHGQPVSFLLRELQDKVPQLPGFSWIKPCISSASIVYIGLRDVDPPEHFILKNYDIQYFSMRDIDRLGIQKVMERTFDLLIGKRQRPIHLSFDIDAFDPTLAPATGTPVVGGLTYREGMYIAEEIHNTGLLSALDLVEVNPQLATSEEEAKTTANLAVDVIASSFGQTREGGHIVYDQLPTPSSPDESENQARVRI

[7] = molecular target: T3, Proteasome subunit beta (Trypanosoma cruzi) (UniProt O96673); assay: Trypanosoma cruzi proteasome chymotrypsin-like activity (TcProtChymo) assay.; also: in the data most compounds retested in dose-response had high values; type: functional; settings: 9.37 µM
T3 sequence (whole entry): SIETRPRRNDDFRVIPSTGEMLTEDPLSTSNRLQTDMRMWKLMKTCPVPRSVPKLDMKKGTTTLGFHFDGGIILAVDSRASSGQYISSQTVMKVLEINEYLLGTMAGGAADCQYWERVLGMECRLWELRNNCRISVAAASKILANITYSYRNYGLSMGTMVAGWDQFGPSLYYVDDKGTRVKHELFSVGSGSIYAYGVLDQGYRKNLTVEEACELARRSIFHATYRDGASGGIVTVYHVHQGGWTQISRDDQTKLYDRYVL

[8] = species on record: Homo sapiens; assay: To identify inhibition of the IFN signalling (Jak-Stat) pathway via expression of an eGFP reporter gene under the control of an IFN-stimulated response element (ISRE) containing MxA promoter.; type: functional; settings: 30 µM
[9] = molecular target: T4, Tyrosyl-tRNA synthetase, putative (Trypanosoma cruzi (strain CL Brener)) (UniProt Q4DSP6); assay: Trypanosoma cruzi tyrosyl tRNA synthetase (TcYRS) _High Tyrosine SOP; type: functional; settings: 30 µM; also: in the data most compounds retested in dose-response had high values
T4 sequence (whole entry): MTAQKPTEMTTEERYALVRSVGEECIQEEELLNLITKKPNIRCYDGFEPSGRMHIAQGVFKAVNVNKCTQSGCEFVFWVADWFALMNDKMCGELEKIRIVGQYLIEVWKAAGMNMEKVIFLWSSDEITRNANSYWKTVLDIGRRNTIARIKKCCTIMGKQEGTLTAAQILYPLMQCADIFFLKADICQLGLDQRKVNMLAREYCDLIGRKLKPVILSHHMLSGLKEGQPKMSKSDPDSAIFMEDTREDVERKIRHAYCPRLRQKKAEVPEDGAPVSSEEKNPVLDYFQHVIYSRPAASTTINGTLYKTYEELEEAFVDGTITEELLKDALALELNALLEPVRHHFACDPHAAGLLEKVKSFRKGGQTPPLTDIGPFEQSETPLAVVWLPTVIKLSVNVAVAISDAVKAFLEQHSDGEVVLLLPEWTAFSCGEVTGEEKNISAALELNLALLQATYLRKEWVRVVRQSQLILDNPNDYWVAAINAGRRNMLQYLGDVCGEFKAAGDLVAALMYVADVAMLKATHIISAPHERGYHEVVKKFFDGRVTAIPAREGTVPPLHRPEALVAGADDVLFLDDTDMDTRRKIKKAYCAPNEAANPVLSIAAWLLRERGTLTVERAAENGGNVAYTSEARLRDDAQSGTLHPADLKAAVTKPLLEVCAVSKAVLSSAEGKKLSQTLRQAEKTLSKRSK

[10] = molecular target: T4, Tyrosyl-tRNA synthetase, putative (Trypanosoma cruzi (strain CL Brener)); assay: Trypanosoma cruzi tyrosyl tRNA synthetase (TcYRS) SOP; type: functional; settings: 30 µM
[11] = molecular target: Chromo domain-containing protein 1 (Saccharomyces cerevisiae (strain ATCC 204508 / S288c) (Baker's yeast)) (UniProt P32657); assay: ScCHD-1 Enzyme Inhibition Assay; type: functional; settings: 30 µM; also: in the data most compounds retested in dose-response had high values
Chromo domain-containing protein 1 (Saccharomyces cerevisiae (strain ATCC 204508 / S288c) (Baker's yeast)), sequence (P32657 whole entry, the tested form may be a part): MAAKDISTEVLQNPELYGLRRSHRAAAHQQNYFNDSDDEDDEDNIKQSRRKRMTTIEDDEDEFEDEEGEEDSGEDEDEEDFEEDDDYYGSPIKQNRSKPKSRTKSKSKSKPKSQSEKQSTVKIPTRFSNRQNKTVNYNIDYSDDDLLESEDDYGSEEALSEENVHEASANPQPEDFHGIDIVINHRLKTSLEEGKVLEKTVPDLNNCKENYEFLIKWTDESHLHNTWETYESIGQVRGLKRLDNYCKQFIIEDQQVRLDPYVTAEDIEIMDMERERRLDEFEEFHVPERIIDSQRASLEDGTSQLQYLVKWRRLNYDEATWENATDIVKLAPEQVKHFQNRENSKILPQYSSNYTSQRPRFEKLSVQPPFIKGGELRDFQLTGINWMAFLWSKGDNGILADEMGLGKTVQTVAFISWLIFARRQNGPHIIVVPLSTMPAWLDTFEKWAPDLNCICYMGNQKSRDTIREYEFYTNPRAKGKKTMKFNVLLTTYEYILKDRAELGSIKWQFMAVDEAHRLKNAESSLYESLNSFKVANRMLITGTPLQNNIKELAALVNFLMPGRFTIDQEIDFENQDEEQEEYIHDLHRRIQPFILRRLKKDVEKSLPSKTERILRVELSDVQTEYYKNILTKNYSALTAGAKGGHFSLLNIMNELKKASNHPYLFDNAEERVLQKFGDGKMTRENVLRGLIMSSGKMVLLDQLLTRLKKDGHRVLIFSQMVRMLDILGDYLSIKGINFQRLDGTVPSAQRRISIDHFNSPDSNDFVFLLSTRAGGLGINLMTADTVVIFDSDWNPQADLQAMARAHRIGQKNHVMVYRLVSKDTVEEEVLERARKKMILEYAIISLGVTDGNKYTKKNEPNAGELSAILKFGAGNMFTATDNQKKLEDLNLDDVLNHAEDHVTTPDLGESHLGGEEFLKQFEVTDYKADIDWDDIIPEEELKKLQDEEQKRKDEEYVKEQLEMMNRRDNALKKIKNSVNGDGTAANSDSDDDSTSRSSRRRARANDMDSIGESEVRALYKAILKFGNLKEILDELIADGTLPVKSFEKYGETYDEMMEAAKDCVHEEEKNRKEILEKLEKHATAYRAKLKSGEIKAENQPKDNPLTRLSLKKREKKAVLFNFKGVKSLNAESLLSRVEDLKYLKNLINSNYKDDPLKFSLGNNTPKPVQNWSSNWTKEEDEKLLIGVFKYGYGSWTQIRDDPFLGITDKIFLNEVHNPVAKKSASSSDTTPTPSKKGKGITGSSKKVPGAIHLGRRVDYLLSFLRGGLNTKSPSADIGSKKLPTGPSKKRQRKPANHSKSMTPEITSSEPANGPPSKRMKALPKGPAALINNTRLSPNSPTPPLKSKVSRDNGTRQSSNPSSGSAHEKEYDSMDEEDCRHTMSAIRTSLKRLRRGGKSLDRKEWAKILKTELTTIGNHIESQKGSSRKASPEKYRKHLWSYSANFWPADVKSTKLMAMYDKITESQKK

| Compound | Percent Effect [1] | Percent Effect [2] | Percent Effect [3] | Percent Effect [4] | Percent Effect [5] | Percent Effect [6] | Percent Effect [7] | Percent Effect [8] | Percent Effect [9] | Percent Effect [10] | Percent Effect [11] |
| --- | --- | --- | --- | --- | --- | --- | --- | --- | --- | --- | --- |
| CCn1c(N)nc2cc(C(=O)NCc3ccccc3Cl)cnc21 | -5.22% | 8.22% | 1.39% | -1.08% | -0.196% | 5.91% | 14.9% | 5.03% | 7.53% | 17.5% | -4.29% |
| c1cnc2c(C3CCN(Cc4ccsc4)CC3)n[nH]c2n1 | -4.33% | 20.3% | 10.3% | -8.48% | 5.14% | -1.62% | 17.9% | 18.2% | 3.23% | 9.09% | 20.2% |
| COCC1CN(C(=O)C2=CCCCC2)Cc2cnn(CC3CC3)c21 (configuration not stated) | -1.86% | 13% | 2.96% | 2.46% | 1.48% | -4.52% | 10.1% | 18% | 7.41% | 16.7% | -9.46% |
| CCOC(=O)C1CCN(Cc2csc(C(C)(C)C)n2)CC1 | 1.04% | 0% | 2.22% | 11% | -3.12% | 9.89% | -5.98% | 4.26% | 4.43% | -3.8% | -1.95% |
| CC(C)N1Cc2c(C(=O)N3CCOCC3)nn(C)c2C1 | -3.37% | -2.7% | 4.04% | 1.67% | -1.66% | 0.955% | 17.3% | -39.2% | -1.08% | 5.13% | 4.29% |
| Cc1ccccc1S(=O)(=O)NC(=O)CSc1ccc2c(c1)OCCO2 | -0.381% | 1.39% | -0.933% | -9.91% | -3.21% | 0% | 10% | 1.45% | -11.6% | -7.69% | 0.792% |
| COCC1c2c(cnn2CC2CC2)CCN1Cc1nccs1 (configuration not stated) | -2.49% | 13.3% | -1.8% | 5.98% | -4.05% | -26% | 12.1% | -5.9% | 4.17% | 20% | -6.08% |
| COc1cccc(CNCc2c(C(C)C)nn(C)c2N(C)C)c1OC | 2% | 10.5% | -0.641% | -1.37% | -7.33% | 2.68% | 16.2% | 8.82% | 3.43% | 7.32% | -8.1% |
| COc1ccccc1NC(=O)NCC(O)(c1ccccc1)C1CC1 (configuration not stated) | -6.75% | 11% | -22.1% | 33.1% | 7.05% | 7.27% | 12.9% | 7.23% | 0% | 10% | -6.95% |
| COc1cccc(COCC(=O)N2CCCC(n3ccnc3)C2)c1 (configuration not stated) | -4.67% | 18.9% | 21.3% | -4.82% | -6.13% | 0.802% | 3.06% | 10.7% | 6.4% | 11.1% | -5.14% |
| CCS(=O)(=O)Nc1ccn(Cc2cccc(Cl)c2)n1 | -6.93% | 0% | 0.628% | 6.52% | 2.85% | 1.38% | 9.48% | 13.7% | 6.45% | 13.6% | 120% |
| CN(C)CC(=O)N1CCOCC2(C1)CN(c1ccccc1)C(=O)CO2 (configuration not stated) | 1.58% | 8% | 11.2% | -1.53% | -4.05% | -56.8% | 3.08% | -9.58% | 5.21% | -22.5% | -7.95% |
| O=C(Cc1cccc(F)c1)NCCNCc1ccc2c(c1)CCO2 | -4.03% | 13% | -6% | 17.2% | 3.93% | -1.42% | -1.52% | -5.5% | 8.74% | 19.5% | -5.42% |
| Cc1cccc(-n2cc(C(=O)N3CCCC(n4ccnc4)C3)nn2)c1 (configuration not stated) | -3.01% | 15.6% | 7.1% | -13.5% | -5.58% | -3.16% | 14.6% | 21.7% | 1.91% | 11.8% | -17.4% |
| COc1ccc(CNC(=O)Nc2cccnc2N2CCCC2)cc1O | -2.46% | 16.2% | -3.7% | 16.1% | 4.81% | -7.62% | 1.62% | 7.88% | 2.46% | 16.1% | -7.7% |
| CO[C@H]1CO[C@@]2(CCCN(C(=O)C3=CCCCC3)C2)C1 | -5.62% | 13.3% | 1.22% | -1.82% | 1.35% | -47.5% | 8.03% | 0.996% | 3.12% | 2.5% | -8% |
| Cc1noc([C@@H]2C[C@H]3OCC[C@H]3N(S(C)(=O)=O)C2)n1 | -1.89% | 11% | -9.13% | 8.3% | 4.37% | -1.6% | 9.5% | 1.34% | 6.25% | 8.64% | -4.65% |
| Cc1nnc(NCc2cccnc2N(C)C)c(C#N)c1C | -0.868% | -5.41% | -22.1% | 9.49% | 2.88% | -4.25% | -2.87% | 6.79% | 2.97% | 6.1% | 0.273% |
| CC(C)Oc1cc(N2C[C@@H](C)O[C@@H](C)C2)nc(N)n1 | -1.28% | 8.11% | -16.9% | -0.905% | 0% | -17.1% | 12.8% | 3.78% | 10.1% | 12.2% | -1.35% |
| O=C([C@H]1COC[C@H]2CN(C3CCCC3)C[C@H]21)N1CCCCO1 | -1.86% | 0% | 2.27% | 5.11% | -0.579% | -51.4% | 2.39% | -22.5% | 0% | -5% | -3.46% |
| O=C(NCC(O)c1ccc(F)c(F)c1)c1cccnc1O (configuration not stated) | -0.608% | 13.7% | 1.02% | 2.28% | -0.198% | -4.39% | 24.9% | 3.44% | 10.4% | 21% | -4.53% |
| CCCN(CC1COc2ccccc2O1)C(=O)CCn1cncn1 (configuration not stated) | -3.98% | 13.2% | -1.36% | -1.88% | -1.5% | -0.383% | 8.52% | 0.478% | 7.35% | 17.1% | -2.23% |
